# Assay outcomes: PubChem, National Center for Advancing Translational Sciences (NCATS)
# Shown are actives, neighbours in structure and some others; about 14% of the full set was active somewhere.
# Pf growth 48h: Primary qHTS for delayed death inhibitors of the malarial parasite plastid, 48 hour incubation; P. falciparum luciferase growth in erythrocytes, 48 h; Potency, µM (doses to about 28.7 µM), without a hit: top-dose activity change, negative = inhibition, usual class: inhibitors; 310,000 tested, 5.9% active; AID 504832, 2011; also: potency is read from the fitted curve at half-maximal effect
#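 Growth was read as firefly luciferase luminescence after a 48 h, 37 C, 5% CO2 exposure of compounds to reporter-bearing P. falciparum cultures (0.1% parasitemia, 2% hematocrit final) in Albumax-supplemented RPMI 1640.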
# Giardia FBPA inh: qHTS Assay for Inhibitors of Fructose-1,6-bisphosphate Aldolase from Giardia Lamblia. Potency, µM (series often up to 59.6 µM), for the others: top-dose activity, negative = inhibition, most hits filed as inhibitors. A8B2U2. purified Giardia FBPA. 290,000 tested, 0.71% active; also: potency is read from the fitted curve at half-maximal effect; nearly all actives have a fitted effect of over 55% in size
# Target sequence (A8B2U2 whole entry, looked up): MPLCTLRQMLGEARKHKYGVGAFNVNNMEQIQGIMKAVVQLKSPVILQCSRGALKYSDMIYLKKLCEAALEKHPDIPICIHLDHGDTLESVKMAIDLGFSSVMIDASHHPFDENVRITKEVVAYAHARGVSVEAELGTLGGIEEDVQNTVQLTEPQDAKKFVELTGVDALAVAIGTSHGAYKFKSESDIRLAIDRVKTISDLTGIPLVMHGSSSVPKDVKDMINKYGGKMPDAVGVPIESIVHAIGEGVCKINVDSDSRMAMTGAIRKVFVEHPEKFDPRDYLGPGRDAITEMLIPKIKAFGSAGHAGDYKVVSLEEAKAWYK
#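 Giardia FBPA (40 nM reagent) was preincubated 10 min at RT with compound (up to 57.5 uM final), then substrate plus GAPDH/TPI/NAD/arsenate coupling system with diaphorase/resazurin was added; resorufin fluorescence (525/598 nm) was read after 20 min.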
# Sm TGR inh: qHTS Assay for the Inhibitors of Schistosoma Mansoni Peroxiredoxins. Schistosoma mansoni thioredoxin glutathione reductase (TGR), Q962Y6. purified TGR, DTNB reduction, TNB absorbance 405 nm. Potency, µM (highest dose often 114 µM), inactives show at the top dose activity change, negative = inhibition, hits mostly inhibitors. 360,000 tested, 3% active. AID 485364, 2010; also: potency is read from the fitted curve at half-maximal effect; nearly all actives have a fitted effect of over 60% in size
#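 TGR 20 nM + NADPH 100 uM (dispensed conc.), cpd preinc 15 min RT; start with NADPH (500 uM addition) then DTNB (15 mM addition). Kinetic TNB absorbance, 405 nm filter. Four-parameter Hill fit across titration.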
# HCMV inh: qHTS Assay for inhibitors of the human cytomegalovirus (HCMV); 410,000 tested, 4.5% active; AID 1259415, 2018; HFF cells, HCMV-luciferase reporter, 72 h; active compounds read low; activity change, negative = inhibition, % at 57.5 µM; in the data active = activity change below about -60%; inconclusive = no clear call, values can overlap the other calls; inactive = above about -39%
#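 Two-dose cell screen: HFF monolayers treated with compounds and infected with luciferase-expressing HCMV at 1 PFU/cell, 72 h at 37C, then lysed for luciferase measurement.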
# Pf growth 96h: Primary qHTS for delayed death inhibitors of the malarial parasite plastid, 96 hour incubation | Potency, µM (highest dose often 28.7 µM), without a hit: top-dose activity change, negative = inhibition, hits mostly inhibitors | AID 504834, 2011 | 320,000 tested, 6.9% active | P. falciparum luciferase reporter growth, 96 h; also: potency is read from the fitted curve at half-maximal effect
#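 Cell-based qHTS: luciferase-tagged P. falciparum in erythrocytes (2% hematocrit, 0.05% parasitemia final) incubated with compounds for 96 hours, 37 C, 5% CO2; luciferase detection reagent then added and luminescence measured.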
# * marks the source's active call; other numbers are inactive results; i = inactive; u = inconclusive; x = no result given; [ ] = dose if it differs, or a comment. Unless noted, calls follow the shape of the dose curve; as a rule, active = well fitted curve in the direction sought with a large enough effect; inconclusive = small, poorly fitted or top-dose-only effect, or another doubt; inactive = no such curve, though single readings can be large; an effect the other way counts as inactive or inconclusive. % is scaled to controls: 0 for no effect and ±100 for the full control effect.
SMILES,Pf growth 48h,Giardia FBPA inh,Sm TGR inh,HCMV inh,Pf growth 96h
FC(F)(F)c1cccc(Cn2nnnc2-c2ccc(Cl)cc2)c1,u,-5%,-4%,u,8.3µM*
CCC1(c2ccc(F)cc2)NC(=O)N(CC(=O)c2cc(C)n(C3CC3)c2C)C1=O (stereo not drawn),15µM*,x,2%,-11,u
C=CCn1c(COc2cccc3cccnc23)nnc1SCC(=O)O,0%,u,-5%,20,x
CCc1ccc(CN2CCC(C(=O)Nc3ccc(-n4nc(C)cc4C)cc3)CC2)o1,6.6µM*,x,-20%,-16,u
CO[C@@H]1COC(=O)[C@H]2CCCN2C(=O)[C@@H](C)COC(=O)CCC[C@H]1C,x,6%[12.9 µM],x,x,x
COc1ccc(-n2c(=O)c3c(c4cc(OC)ccc4n3C)n(Cc3cccc(OC)c3)c2=O)cc1,x,x,1%,2,x
Cc1cc(=O)[nH]c(-n2[nH]c3c(c2=O)CCCC3)n1,4.1µM*,u,1%,5,u
C=C(C)C(=O)Nc1cccc(C2=NOC3(C2)C[C@@H](C(N)=O)N(C(=O)c2cc([N+](=O)[O-])cc([N+](=O)[O-])c2C)C3)c1 (stereo partly drawn),u,-12%,3%,53,u
O=CN1Cc2[nH]c3ccccc3c2N(c2ccc(Cl)cc2)C1=O,x,-21%,4%[11.4 µM],65,9.3µM*
COc1cccc(CN(C(=O)/C=C/c2ccc(Cl)cc2)C2CCS(=O)(=O)C2)c1 (stereo not drawn),u,-4%,-5%,30,i
C/C(=N\NC(=O)COc1cccc(C)c1)c1ccc2ccccc2c1O,u,x,-2%,-77*,2.6µM*
O=[N+]([O-])c1cc(-c2csc(NCCc3nc4cc(C(F)(F)F)ccc4n3CCCO)n2)ccc1Cl,x,x,x,16,x
COCCCNC(=O)C[C@H]1C[C@@]2(C(=O)OC)C(=C[C@H](C3CCCC3)O[C@@H]2C)N(Cc2ccccc2)C1=O,x,x,x,-18,x
COc1cc2c(cc1OC)C(c1cc3cc(C)ccc3[nH]c1=O)N(C(=O)c1ccco1)CC2 (stereo not drawn),u,7%,-8%,26,-5%
COc1ccccc1OCC(=O)Nc1ccc(N2CCCCC2)cc1,-65%,-5%,0%,34,21%
O=c1[nH]c(/C=C/c2ccc(Cl)cc2Cl)c([N+](=O)[O-])c(=O)[nH]1,195%,12%,72%,74,497%
CN(c1ccc(C(=O)N2CCCCCC2)cc1)S(=O)(=O)c1ccc(Cl)cc1,u,x,12%,-74*,26%
C/C(=N/Nc1ccccc1[N+](=O)[O-])c1ccc(C)c([N+](=O)[O-])c1,u,-8%,-2%,75,36%
CC(C)Oc1ccc(CNS(=O)(=O)c2csc(C(N)=O)c2)cc1,6.6µM*,6%,-7%,u,1%
CC(C)NC(=O)Nc1ccc(Br)cc1Cl,25%,3%,20%,-61*,u
Cc1cc(=O)[nH]c(NN=Cc2cc(Br)ccc2O)n1,x,x,x,-100*,x
CCC(C(=O)NCc1ccccc1)n1nc(C)c2sc3ccccc3c2c1=O (stereo not drawn),x,x,4%,-5,x
CC1=C(C#N)C(C(F)(F)F)(C(F)(F)F)N=C(c2ccco2)N1,-6%,-14%,-8%,-14,8.3µM*
Cc1cc(C(=O)Nc2ccccc2C(F)(F)F)no1,2%,0%,-20%,12,10µM*
Cn1nnc(NC(=S)NC(=O)c2cc3ccccc3o2)n1,6%,u,25µM*,-9,u
Cc1ccc(S(=O)(=O)c2nc(S(C)(=O)=O)sc2NCc2ccccc2)cc1,x,x,-2%,-16,x
CN(C)S(=O)(=O)c1cccc(NC(=O)c2cccc(S(=O)(=O)N3CCCCC3)c2)c1,u,x,0%,u,u
CCC(=O)c1ccc(OCCN2CCOCC2)cc1,24%,3%,-10%,24,4%
COc1ccc(Cn2ccnc2SCC(=O)Nc2ccc3c(c2)OCCO3)cc1,x,x,-3%,4,x
CCOC(=O)c1ccc(NC(=O)CN2CCN(C(=O)c3ccco3)CC2)cc1,9.3µM*,x,u,42,-3%
